# Measurements taken from PubChem BioAssay (NCI).
# Where “and” joins values, the source holds several entries; their conditions need not be identical. Equal values may be shown once. About 83,000 compounds went through this panel and 20% of them were active in at least one assay; those are over-represented in the sample as a whole.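 Results are percent growth after 48 hours of single-concentration exposure. 100 means growth as in untreated cells, lower positive values show inhibition; negative values down to -100 show cell death.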 Calls of active or inactive are those of the source. Rule for the calls: active = growth percent below 10; inactive = the rest.
# How the values were obtained:
# Assay in all cases: NCI-60 one-dose screen, 48 h (100 = growth as untreated, 0 = no growth, -100 = all killed)
# NCI-H226 lung = conditions: 10 µM
# NCI-H322M lung = conditions: 10 µM
# HOP-62 NSCLC = conditions: 10 µM
# NCI-H460 lung = conditions: 10 µM
# A549/ATCC NSCLC = conditions: 10 µM
# 786-0 renal = conditions: 10 µM
# DU-145 prostate = conditions: 10 µM
# SF-268 CNS = conditions: 10 µM
# SF-295 CNS = conditions: 10 µM
# SF-539 CNS = conditions: 10 µM
# HCT-15 colon = conditions: 10 µM
# SNB-75 CNS = conditions: 10 µM
# SNB-19 CNS = conditions: 10 µM
# U251 CNS = conditions: 10 µM
# PC-3 prostate = conditions: 10 µM
# EKVX NSCLC = conditions: 10 µM
# UO-31 renal = conditions: 10 µM
# ACHN renal = conditions: 10 µM
# HL-60(TB) leukemia = conditions: 10 µM unless noted
# CCRF-CEM leukemia = conditions: 10 µM
SMILES,growth (NCI-H226 lung),growth (NCI-H322M lung),growth (HOP-62 NSCLC),growth (NCI-H460 lung),growth (A549/ATCC NSCLC),growth (786-0 renal),growth (DU-145 prostate),growth (SF-268 CNS),growth (SF-295 CNS),growth (SF-539 CNS),growth (HCT-15 colon),growth (SNB-75 CNS),growth (SNB-19 CNS),growth (U251 CNS),growth (PC-3 prostate),growth (EKVX NSCLC),growth (UO-31 renal),growth (ACHN renal),growth (HL-60(TB) leukemia),growth (CCRF-CEM leukemia)
C[C@@H]1CCC/C=C/[C@H]2C[C@@H](O)C[C@@H]2[C@@H](O)/C=C/C(=O)O1,7.32% (active),6.35% (active),1.72% (active),18.2% (inactive),16.1% (inactive),-31.4% (active),28.4% (inactive),17.6% (inactive),21.6% (inactive),31.7% (inactive),11.2% (inactive),47% (inactive),30.2% (inactive),17.6% (inactive),19.5% (inactive),11.5% (inactive),6.57% (active),9.31% (active),-22.7% (active),12.3% (inactive)
C/C=C/CC(C)C(O)[C@H](NC(=O)[C@@H]1CCCN1C(=O)C(C)(C)NC(=O)CCCCCCCCC)C(=O)N[C@@](C)(CC)C(=O)N[C@@H](CCC(N)=O)C(=O)N[C@H](CCC(N)=O)C(=O)NC(C)(C)C(=O)N[C@@](C)(CC)C(=O)N[C@@H](CCC(N)=O)C(=O)N[C@H](CC(C)C)C(=O)N[C@H](CO)CC(C)C (some centres undefined),99.5% (inactive) and -21.5% (active),105% (inactive) and -23.7% (active),104% (inactive) and -67.3% (active),106% (inactive) and -77.3% (active),103% (inactive) and 26.2% (inactive),108% (inactive) and -81.9% (active),103% (inactive) and -72.3% (active),104% (inactive) and -52.9% (active),104% (inactive) and -83.9% (active),100% (inactive) and -100% (active),101% (inactive) and 20.9% (inactive),96.1% (inactive) and -85.9% (active),101% (inactive) and -98% (active),107% (inactive) and -75.1% (active),97.3% (inactive) and -48.8% (active),106% (inactive) and -68.1% (active),85.2% (inactive) and -84.9% (active),103% (inactive) and -7.13% (active),100% (inactive) and -46.1% (active),98.9% (inactive) and -46.2% (active)
C/C=C/CC(C)C(O)[C@H](NC(=O)[C@@H]1CCCN1C(=O)C(C)(C)NC(=O)CCCCCCCCC)C(=O)N[C@@](C)(CC)C(=O)N[C@@H](CCC(N)=O)C(=O)N[C@H](CCC(N)=O)C(=O)NC(C)(C)C(=O)NC(C)(C)C(=O)N[C@@H](CCC(N)=O)C(=O)N[C@H](CC(C)C)C(=O)N[C@H](CO)CC(C)C (some centres undefined),-0.538% (active) and 75.5% (inactive),31% (inactive) and 67.6% (inactive),-12.3% (active) and 28.3% (inactive),-56.6% (active) and 12.7% (inactive),78.8% (inactive) and 99.8% (inactive),-39.5% (active) and 25.2% (inactive),-94.5% (active) and -42.1% (active),-77% (active) and 4.8% (active),-64.6% (active) and -30.2% (active),-69.3% (active) and 12% (inactive),38% (inactive) and 89.3% (inactive),-55.9% (active) and -38.8% (active),-28.9% (active) and 35.2% (inactive),-89.3% (active) and 13.7% (inactive),21.4% (inactive) and 32.4% (inactive),0.155% (active) and 23% (inactive),39.1% (inactive) and 62.6% (inactive),40.3% (inactive) and 68.4% (inactive),–,14.7% (inactive) and 49.4% (inactive)
CC1=C2C(=C[C@@](C)(COC(=O)c3ccc(S(=O)(=O)F)cc3)[C@@H]2OC(=O)c2ccc(S(=O)(=O)F)cc2)C(=O)[C@](C)(O)C12CC2,-6.08% (active),9.18% (active),-20.3% (active),0.279% (active),2.93% (active),-44.2% (active),5.79% (active),2.06% (active),1.3% (active),-4.86% (active),0.515% (active),-8.24% (active),21.5% (inactive),-21.5% (active),16.2% (inactive),23.6% (inactive),-13.7% (active),-15.8% (active),8.8% (active),36.3% (inactive)
